Test results from PubChem BioAssay (Tox21).
Records with an inconclusive call do not appear. The source made the active and inactive calls. The call rests on the fitted dose curve; in most records, active means well fitted curve in the direction sought with a large enough effect in the repeat runs; inconclusive means weak or mixed curves; inactive means no such curve, though single readings can be large; an effect the other way counts as inactive or inconclusive.

Columns and labels:
[1] = qHTS RealTime-Glo MT Cell Viability Assay in HepG2 cells - 24 hour (AID 1224867); further: nearly all actives have a fitted effect of over 50% in size
Outline: (§1)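 HepG2 cells (600/well) were dispensed with RealTime-Glo reagents, incubated 5 h at 37 °C, then treated with compounds in DMSO for up to 40 h. Nonlytic NanoLuc luminescence reflecting viable cells was read at each stated time point.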

[2] = qHTS RealTime-Glo MT Cell Viability Assay in HEK293 cells - 32 hour (AID 1224868); further: top concentration of the series differs between compounds; nearly all actives have a fitted effect of over 50% in size
Outline: (§2)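 HEK293 cells seeded with NanoLuc/prosubstrate reagent, rested 5 h at 37 C, then dosed and kept at 37 C up to 40 h. Nonlytic real-time luminescence from viable cells read at 0, 8, 16, 24, 32 and 40 h.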

[3] = A CellTox Green Cytotoxicity Assay to monitor cytotoxicity in HEK293 cells - 0 hour (AID 1224869); further: nearly all actives have a fitted effect of over 50% in size
Outline: (§3)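 HEK293 cells premixed with CellTox Green dye were seeded at 600 cells/well and left 5 h at 37 C/5% CO2 before pin transfer of 23 nL compound in DMSO. Fluorescence from dye bound to dead-cell DNA was read during 40 h treatment.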

[4] = qHTS RealTime-Glo MT Cell Viability Assay in HepG2 cells - 40 hour (AID 1224870); further: nearly all actives have a fitted effect of over 50% in size
Outline: (§4)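 Real-time viability: cells seeded at 600 per well together with NanoLuc and cell-permeant prosubstrate, compounds added after 5 h incubation. Luminescence tracked at 0, 8, 16, 24, 32 and 40 h of exposure.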

[5] = A CellTox Green Cytotoxicity Assay to monitor cytotoxicity in HEK293 cells - 40 hour (AID 1224871); further: nearly all actives have a fitted effect of over 45% in size
Outline: as §3

[6] = qHTS RealTime-Glo MT Cell Viability Assay in HEK293 cells - 16 hour (AID 1224872)
Outline: as §2

[7] = qHTS RealTime-Glo MT Cell Viability Assay in HepG2 cells - 8 hour (AID 1224873); further: nearly all actives have a fitted effect of over 55% in size
Outline: as §4

[8] = qHTS RealTime-Glo MT Cell Viability Assay in HEK293 cells - 40 hour (AID 1224874); conditions: RealTime-Glo luminescence, stronger effect = lower value; further: nearly all actives have a fitted effect of over 50% in size
Outline: (§5)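 HEK293 cells mixed with RealTime-Glo reagents (NanoLuc plus cell-permeant prosubstrate) at 600 cells/well, preincubated 5 h at 37 C/5% CO2, then given 23 nL compound in DMSO. Nonlytic luminescence from viable cells was read at 0, 8, 16, 24, 32 and 40 h.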

[9] = A CellTox Green Cytotoxicity Assay to monitor cytotoxicity in HEK293 cells - 24 hour (AID 1224875); further: series mostly up to about 77 µM; nearly all actives have a fitted effect of over 45% in size
Outline: as §3

[10] = qHTS RealTime-Glo MT Cell Viability Assay in HepG2 cells - 32 hour (AID 1224877); further: nearly all actives have a fitted effect of over 55% in size
Outline: as §1

[11] = qHTS RealTime-Glo MT Cell Viability Assay in HEK293 cells - 0 hour (AID 1224880); further: top concentration of the series differs between compounds; nearly all actives have a fitted effect of over 45% in size
Outline: as §5

[12] = A CellTox Green Cytotoxicity Assay to monitor cytotoxicity in HEK293 cells - 32 hour (AID 1224881); further: nearly all actives have a fitted effect of over 40% in size
Outline: as §3

[13] = A CellTox Green Cytotoxicity Assay to monitor cytotoxicity in HepG2 cells - 0 hour (AID 1224882); further: nearly all actives have a fitted effect of over 35% in size
Outline: (§6)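 HepG2 cells were seeded together with the CellTox Green dye at 600 cells/well, left 5 h at 37 C/5% CO2, then given compounds in DMSO. Fluorescence from dye bound to dead-cell DNA was read repeatedly over 40 h of treatment at 37 C.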

[14] = A CellTox Green Cytotoxicity Assay to monitor cytotoxicity in HEK293 cells - 8 hour (AID 1224884); further: nearly all actives have a fitted effect of over 35% in size
Outline: as §3

[15] = qHTS RealTime-Glo MT Cell Viability Assay in HepG2 cells - 16 hour (AID 1224885); further: nearly all actives have a fitted effect of over 50% in size
Outline: as §1

[16] = qHTS RealTime-Glo MT Cell Viability Assay in HEK293 cells - 24 hour (AID 1224886)
Outline: as §2

[17] = A CellTox Green Cytotoxicity Assay to monitor cytotoxicity in HepG2 cells - 16 hour (AID 1224876); further: nearly all actives have a fitted effect of over 45% in size
Outline: as §6

[18] = A CellTox Green Cytotoxicity Assay to monitor cytotoxicity in HepG2 cells - 32 hour (AID 1224883); further: nearly all actives have a fitted effect of over 50% in size
Outline: as §6

[19] = A CellTox Green Cytotoxicity Assay to monitor cytotoxicity in HepG2 cells - 40 hour (AID 1224879); further: nearly all actives have a fitted effect of over 40% in size
Outline: as §6

[20] = A CellTox Green Cytotoxicity Assay to monitor cytotoxicity in HepG2 cells - 24 hour (AID 1224878); further: nearly all actives have a fitted effect of over 45% in size
Outline: as §6
On the % scale 0 is the no-effect control and ±100 the full control effect.

CCO[Si](CC(C)C)(OCC)OCC
inactive: outcome [1] | outcome [2] | outcome [3] | outcome [4] | Potency [5] | outcome [6] | outcome [7] | max response [8] -8.56% | Potency [9] | outcome [10] | Potency [11] | Potency [12] | Potency [13] | Potency [14] | outcome [15] | outcome [16]

COC(=O)C(c1ccccc1Cl)N1CCc2sccc2C1 (stereo not given)
inactive: outcome [1] | outcome [2] | outcome [3] | outcome [4] | Potency [5] | outcome [7] | max response [8] -3.35% | Potency [9] | Potency [17] | outcome [10] | Potency [11] | Potency [12] | Potency [13] | Potency [18] | Potency [14] | outcome [15] | outcome [16]

CC/C=C/CCCCCCCCCCOC(C)=O
inactive: outcome [1] | outcome [2] | outcome [3] | outcome [4] | Potency [5] | outcome [6] | outcome [7] | Potency [17] | outcome [10] | Potency [19] | Potency [11] | Potency [12] | Potency [13] | Potency [18] | Potency [14] | outcome [15] | outcome [16]

CN(C)c1cc(NC(=O)CNC(C)(C)C)c(O)c2c1C[C@H]1C[C@H]3[C@H](N(C)C)C(=O)C(C(N)=O)=C(O)[C@@]3(O)C(=O)C1=C2O
inactive: outcome [1] | outcome [2] | outcome [3] | outcome [4] | Potency [5] | outcome [7] | max response [8] 2.22% | Potency [9] | Potency [17] | outcome [10] | Potency [20] | Potency [19] | Potency [11] | Potency [12] | Potency [13] | Potency [18] | Potency [14] | outcome [15] | outcome [16]

CN(C)CCc1c[nH]c2ccc(C[C@H]3COC(=O)N3)cc12
inactive: outcome [1] | outcome [2] | outcome [3] | outcome [4] | Potency [5] | outcome [6] | outcome [7] | max response [8] 2.27% | Potency [17] | outcome [10] | Potency [20] | Potency [11] | Potency [12] | Potency [13] | Potency [18] | Potency [14] | outcome [15] | outcome [16]

CC1(C)C(=O)C(C)(C)C1=O
inactive: outcome [1] | outcome [2] | outcome [3] | outcome [4] | Potency [5] | outcome [7] | max response [8] 6.04% | Potency [9] | Potency [17] | outcome [10] | Potency [20] | Potency [19] | Potency [11] | Potency [12] | Potency [13] | Potency [18] | Potency [14] | outcome [15] | outcome [16]

Cc1cc(N)no1
inactive: outcome [1] | outcome [2] | outcome [3] | outcome [4] | Potency [5] | outcome [6] | outcome [7] | max response [8] 13.5% | outcome [10] | Potency [20] | Potency [19] | Potency [11] | Potency [12] | Potency [13] | Potency [18] | Potency [14] | outcome [15] | outcome [16]

CCCCCCCCC1CO1 (stereo not given)
inactive: outcome [1] | outcome [2] | outcome [3] | outcome [4] | Potency [5] | outcome [6] | outcome [7] | max response [8] -0.591% | Potency [17] | outcome [10] | Potency [20] | Potency [19] | Potency [11] | Potency [12] | Potency [13] | Potency [18] | Potency [14] | outcome [15] | outcome [16]

NC[C@H]1O[C@H](O[C@H]2[C@H](O)[C@@H](O[C@H]3O[C@H](CO)[C@@H](O)[C@H](N)[C@H]3O)[C@H](N)C[C@@H]2N)[C@H](N)[C@@H](O)[C@@H]1O
inactive: activity change, negative = cytotoxicity [1] 0.499% [at 15.8 µM] | activity change, negative = cytotoxic [2] 4.09% [at 15.8 µM] | cytotoxicity [3] -1.07% [at 15.8 µM] | cytotoxicity increase [5] -1.49% [at 15.8 µM] | viability change, negative = cytotoxic [7] 4% [at 15.8 µM] | max response [8] 5.23% | activity change [9] 0.657% [at 15.8 µM, stronger effect = higher value] | activity change, negative = cytotoxic [10] 3.63% [at 15.8 µM] | cytotoxicity [20] -0.281% [at 15.8 µM] | cytotoxicity increase [19] -4.11% [at 15.8 µM] | activity change, negative = cytotoxicity [11] -0.44% [at 15.8 µM] | cytotoxicity increase [12] -0.0128% [at 15.8 µM] | cytotoxicity [13] 1.75% [at 15.8 µM] | cytotoxicity increase [18] -2.59% [at 15.8 µM] | cytotoxicity increase [14] 1.34% [at 15.8 µM] | activity change, negative = cytotoxic [15] 3.1% [at 15.8 µM] | activity change, negative = cytotoxicity [16] 5.12% [at 15.8 µM]

CC/C=C\CCOC(=O)c1ccccc1
inactive: outcome [1] | outcome [2] | outcome [3] | outcome [7] | max response [8] -28.3% | Potency [9] | Potency [17] | outcome [10] | Potency [11] | Potency [13] | Potency [14] | outcome [15] | outcome [16]

CCCCCCCCCCCC(C)=O
inactive: outcome [1] | outcome [2] | outcome [3] | Potency [5] | outcome [7] | max response [8] 0.63% | Potency [9] | Potency [17] | outcome [10] | Potency [20] | Potency [19] | Potency [11] | Potency [12] | Potency [13] | Potency [18] | Potency [14] | outcome [15] | outcome [16]

CCCCS
inactive: outcome [1] | outcome [2] | outcome [3] | outcome [4] | outcome [7] | max response [8] 0.118% | Potency [17] | outcome [10] | Potency [20] | Potency [19] | Potency [11] | Potency [13] | Potency [18] | Potency [14] | outcome [15] | outcome [16]

CCCC(C)C(O)CC (stereo not given)
inactive: outcome [1] | outcome [2] | outcome [3] | Potency [5] | outcome [6] | outcome [7] | max response [8] 14.3% | Potency [9] | outcome [10] | Potency [20] | Potency [11] | Potency [12] | Potency [13] | Potency [18] | outcome [15] | outcome [16]

Cc1ccc(OC(=O)CC(C)C)cc1
inactive: outcome [1] | outcome [2] | outcome [3] | outcome [7] | max response [8] 3.9% | Potency [9] | Potency [17] | outcome [10] | Potency [20] | Potency [19] | Potency [11] | Potency [12] | Potency [13] | Potency [18] | Potency [14] | outcome [15] | outcome [16]
